Measured values as given in PubChem BioAssay (NCATS).
Where “and” joins values, the source holds several entries; their conditions need not be identical. Equal entries are not always repeated. Records with an inconclusive call do not appear. Where a structure was tested more than once in an assay, its records may differ in their call. Calls of active or inactive are those of the source. Calls follow the shape of the dose curve; as a rule, active = well fitted curve in the direction sought with a large enough effect; inconclusive = small, poorly fitted or top-dose-only effect, or another doubt; inactive = no such curve, though single readings can be large; an effect the other way counts as inactive or inconclusive.
% is scaled to controls: 0 for no effect and ±100 for the full control effect; potency is read from the fitted curve at half-maximal effect.

Target: Papain (Carica papaya) (UniProt P00784)
Sequence (P00784 whole entry, looked up): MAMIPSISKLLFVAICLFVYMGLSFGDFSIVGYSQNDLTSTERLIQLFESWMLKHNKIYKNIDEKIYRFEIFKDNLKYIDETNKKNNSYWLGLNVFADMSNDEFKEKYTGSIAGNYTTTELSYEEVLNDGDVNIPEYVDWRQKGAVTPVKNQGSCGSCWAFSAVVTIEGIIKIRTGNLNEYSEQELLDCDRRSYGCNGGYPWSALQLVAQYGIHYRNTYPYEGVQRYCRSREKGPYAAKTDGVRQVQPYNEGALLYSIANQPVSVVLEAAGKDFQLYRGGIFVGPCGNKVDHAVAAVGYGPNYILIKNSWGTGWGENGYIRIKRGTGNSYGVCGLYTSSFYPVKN
Assay: Primary qHTS assay for inhibitors of the protease papain (AID 1645873);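 also: papain turnover of Z-FR-AMC read as the AMC fluorescence gain over 10 min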
Details: papain Z-FR-AMC cleavage, AMC fluorescence; series mostly up to 49.8 µM; activity change, negative = inhibition: at the top concentration
For `CC(C)(C)[C@]1(O)CCN2C[C@H]3c4ccccc4CCc4cccc(c43)[C@@H]2C1`, the Potency was “inactive and 15.8 µM (active)”. In the case of `CCN(CC)CCNC(=O)c1cc(Cl)c(N)cc1OC`, the “activity change, negative = inhibition” value is reported as -4.41% (inactive). In the case of `CNCCC(Oc1ccc(C(F)(F)F)cc1)c1ccccc1` (stereo not given), the “activity change, negative = inhibition” value is reported as 33.6% (inactive). In the case of `CN1CCN(C2Cc3ccccc3Sc3ccc(Cl)cc32)CC1` (stereo not given), the “activity change, negative = inhibition” value is reported as 9.45% (inactive). In the case of `CN(C)CCC=C1c2ccccc2CCc2ccccc21`, the “activity change, negative = inhibition” value is reported as 9.45% (inactive). In the case of `CNCCCC1c2ccccc2C=Cc2ccccc21`, the “activity change, negative = inhibition” value is reported as 2.07% (inactive). With `CNC(=O)Oc1ccc2c(c1)[C@]1(C)CCN(C)[C@@H]1N2C` the “activity change, negative = inhibition” value was 2.25% (inactive). With `O=C1N=C(O)CN1/N=C/c1ccc(-c2ccc([N+](=O)[O-])cc2)o1` the “activity change, negative = inhibition” value was -6.03% (inactive). For `Cc1c(O)cccc1C(=O)N[C@@H](CSc1ccccc1)[C@H](O)CN1C[C@H]2CCCC[C@H]2C[C@H]1C(=O)NC(C)(C)C`, the “activity change, negative = inhibition” value was 8.73% (inactive). With `C=Cc1c(C)c2cc3[nH]c(cc4nc(cc5nc(cc1[nH]2)C(C)=C5CCC(=O)O)C(CCC(=O)O)=C4C)c(C)c3C=C` the “activity change, negative = inhibition” value was 0.09% (inactive). In the case of `CC(=O)c1ccc2c(c1)N(CCCN(C)C)c1ccccc1S2`, the “activity change, negative = inhibition” value is reported as 14.1% (inactive). For `CC(C)C(=O)c1c(C(C)C)nn2ccccc12`, the “activity change, negative = inhibition” value was 6.39% (inactive). For `CCN(CC)CCOC(=O)C1(C2CCCCC2)CCCCC1`, the “activity change, negative = inhibition” value was -7.47% (inactive).

Tested on: not listed separately
Assay: Primary qHTS for inhibitors of nuclear receptor binding SET domain protein 2 (NSD2) in an isogenic RCH-ACV NSD2 p.E1099K mutant (9B) (AID 1645876); also: nearly all actives have a fitted effect of over 70% in size
Details: RCH-ACV (leukaemia line) NSD2 E1099K (9B) viability, CellTiter-Glo, 72 h; series mostly up to 44.9 µM; activity change, negative = viability loss: at the top concentration
In the case of `C[C@@H]1CC[C@@]2(OC1)O[C@H]1C[C@H]3[C@@H]4CC[C@H]5C[C@@H](O)CC[C@]5(C)[C@H]4CC(=O)[C@]3(C)[C@H]1[C@@H]2C`, the activity change, negative = viability loss is reported as -10.8% [at 4.96 µM] (inactive). With `O=c1cc(CO)occ1O` the “activity change, negative = viability loss” value was 9.53% (inactive). In the case of `O=C(O)[C@@H]1CSCN1`, the “activity change, negative = viability loss” value is reported as -1.02% (inactive). With `CCN(CC)CCNC(=O)c1cc(Cl)c(N)cc1OC` the Potency was “inactive”. For `CN(N=O)C(=O)N[C@@H]1[C@@H](O)[C@H](O)[C@@H](CO)O[C@@H]1O`, the Potency was “inactive”. In the case of `CNC(=O)Oc1ccc2c(c1)[C@]1(C)CCN(C)[C@@H]1N2C`, the Potency is reported as “inactive”. For `c1ccc2c(CC3=NCCN3)cccc2c1`, the “activity change, negative = viability loss” value was -18.9% (inactive). For `O=C1N=C(O)CN1/N=C/c1ccc(-c2ccc([N+](=O)[O-])cc2)o1`, the “outcome” value was “inactive”. In the case of `C[C@H](N)[C@H](O)c1cccc(O)c1`, the “activity change, negative = viability loss” value is reported as 0.258% (inactive). For `Cc1cc2nc3c(=O)[nH]c(=O)nc-3n(C[C@H](O)[C@H](O)[C@H](O)CO)c2cc1C`, the “activity change, negative = viability loss” value was 5.85% [at 17.3 µM] (inactive). For `Cc1c(O)cccc1C(=O)N[C@@H](CSc1ccccc1)[C@H](O)CN1C[C@H]2CCCC[C@H]2C[C@H]1C(=O)NC(C)(C)C`, the Potency was 15 µM (active). In the case of `CC(C)C(=O)c1c(C(C)C)nn2ccccc12`, the “outcome” value is reported as “inactive”. With `COc1cc(C)c(Cc2cnc(N)nc2N)cc1OC` the “activity change, negative = viability loss” value was -20% (inactive). With `CCN(CC)CCOC(=O)C1(C2CCCCC2)CCCCC1` the “activity change, negative = viability loss” value was -21% (inactive). With `C=CCn1c(=O)n([C@@H]2O[C@H](CO)[C@@H](O)[C@H]2O)c2nc(N)[nH]c(=O)c21` the “activity change, negative = viability loss” value was 3.18% (inactive). With `OCC(O)CN1CCN(c2ccccc2)CC1` (stereo not given) the Potency was “inactive”. With `CC(=O)NC(Cc1ccccc1)C(=O)O` (stereo not given) the Potency was “inactive”.
